Assay results taken from PubChem BioAssay (Tox21).
Inconclusive results are not listed. The source made the active and inactive calls. Unless noted, the call rests on the fitted dose curve; in most records, active means well fitted curve in the direction sought with a large enough effect in the repeat runs; inconclusive means weak or mixed curves; inactive means no such curve, though single readings can be large; an effect the other way counts as inactive or inconclusive.

Assays:
[1] = qHTS assay for small molecule agonists of the p53 signaling pathway (AID 651631; calls by dose curve; further: nearly all actives have a fitted effect of over 15% in size)
Outline: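 Stably transfected HCT-116 cells (beta-lactamase behind p53 response elements) get compounds after a 5 h settling period; 16 h later at 37 °C, FRET substrate is loaded and fluorescence read after 2 h.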

[2] = qHTS assay for small molecules that induce genotoxicity in human embryonic kidney cells expressing luciferase-tagged ATAD5 (AID 651632); further: nearly all actives have a fitted effect of over 15% in size
Outline: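 HEK293T cells carrying luciferase-tagged ATAD5 were given compound or DMSO vehicle and incubated 16 hr at 37C, 5% CO2. Luciferase activity was read after 30 min at room temperature with Amplite; a rise signals genotoxic stress.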

[3] = qHTS assay for small molecule agonists of the p53 signaling pathway - cell viability (AID 651633; calls by dose curve;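 further: p53RE-bla HCT reporter cells with a stable beta-lactamase p53 reporter; series mostly up to about 83 µM; nearly all actives have a fitted effect of over 30% in size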)
Outline: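 p53RE-bla cells were treated with compound for 16 hours at 37 C. Cytotoxicity was then measured as CellTiter-Glo luminescence after 30 min at room temperature.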

[4] = qHTS assay for small molecules that induce genotoxicity in human embryonic kidney cells expressing luciferase-tagged ATAD5 - cell viability (AID 651634; calls by dose curve; further: nearly all actives have a fitted effect of over 25% in size)
Outline: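 HEK293T cells carrying luciferase-tagged ATAD5, 2,000 cells/well, exposed to compound for 15.5 hr at 37C. Viability read as live-cell protease activity by CellTiter-Fluor fluorescence after 30 min at 37C.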

[5] = qHTS assay for small molecule disruptors of the mitochondrial membrane potential - cell viability (AID 720634; calls by dose curve;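 further: human HepG2 liver cancer cells; series mostly up to about 83 µM; nearly all actives have a fitted effect of over 20% in size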)
Outline: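 HepG2 cells, 2,000 per well, attached overnight, then treated 1 hr at 37 C, 5% CO2. Viability read as ATP by CellTiter-Glo luminescence after 30 min at room temperature. Read in the same wells as the m-MPI membrane-potential dye assay.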

[6] = qHTS assay for small molecule disruptors of the mitochondrial membrane potential (AID 720635)
Outline: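 HepG2 cells exposed to compound 1 hr at 37C, then Mito-MPS dye 30 min. Ratio read of aggregate (540/590 nm) versus monomer (490/535 nm) fluorescence.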

[7] = qHTS assay to test for compound auto fluorescence at 590 nm (red) in HepG2 cells (AID 720674)
Outline: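 HepG2 cells, 2,000 per well in MEM with 10% FBS, attached overnight at 37 C, then got 23 nL compound or DMSO. After 1 hr at 37 C, 5% CO2, red fluorescence was read at 540/590 nm against Rose Bengal sodium as reference.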

[8] = qHTS assay to test for compound auto fluorescence at 535 nm (green) in HepG2 cells (AID 720675)
[9] = qHTS assay to test for compound auto fluorescence at 460 nm (blue) in HEK293 cells (AID 720678)
Outline: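 Measured: blue fluorescence (Ex 405/Em 460 nm) of compound-treated HEK293 cells, incubated overnight at 37C with 5% CO2 and scaled to triamterene equivalents.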

[10] = qHTS assay to test for compound auto fluorescence at 590 nm (red) in HEK293 cells (AID 720679)
Outline: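 Using HEK293 cells at 2,000 per well, the screen added 23 nL of each compound after cell attachment and incubated overnight (37C, 5% CO2). The plate reader then captured red-label fluorescence, Ex/Em 540/590nm.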

[11] = qHTS assay to test for compound auto fluorescence at 535 nm (green) in HEK293 cells (AID 720680)
[12] = qHTS assay to test for compound auto fluorescence at 460 nm (blue) in HEK293 cell free culture (AID 720681)
Outline: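 Compounds were added to cell-free DMEM with 10% FBS and fluorescence read directly. The blue channel used 405 nm excitation and 460 nm emission, with triamterene as the reference fluorophore.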

[13] = qHTS assay to test for compound auto fluorescence at 535 nm (green) in HEK293 cell free culture (AID 720682)
Outline: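 Using fluorescein as calibrant, autofluorescence was quantified at 485/535 nm in cell-free DMEM containing 10% FBS after pintool addition of compound or vehicle.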

[14] = qHTS assay to test for compound auto fluorescence at 590 nm (red) in HEK293 cell free culture (AID 720683)
Outline: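 Cell-free wells of DMEM with 10% FBS received compound, and intrinsic fluorescence was read at excitation/emission 540/590 nm. Values expressed as equivalence to Rose Bengal sodium.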

[15] = qHTS assay to test for compound auto fluorescence at 460 nm (blue) in HepG2 cell free culture (AID 720685)
Outline: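 Compound (23 nL) or DMSO pinned into cell-free MEM with 10% FBS; blue fluorescence read at 405/460 nm excitation/emission, expressed as auto-fluorescence equivalency to triamterene.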

[16] = qHTS assay to test for compound auto fluorescence at 535 nm (green) in HepG2 cell free culture (AID 720686)
[17] = qHTS assay to test for compound auto fluorescence at 460 nm (blue) in HepG2 cells (AID 720687)
Outline: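 HepG2 cells in MEM with 10% FBS, attached overnight at 37 C, were exposed to compound or DMSO for 1 hr at 37 C, 5% CO2. Blue fluorescence was read at 405/460 nm, with triamterene as reference fluorophore.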

[18] = target: Glucocorticoid receptor (Homo sapiens) (UniProt P04150); assay: qHTS assay to identify small molecule agonists of the glucocorticoid receptor (GR) signaling pathway (AID 720691; active means well fitted activation curve with a large enough effect in the signal ratio in the repeat runs, not every such curve was filed as active; the % refers to the signal ratio)
Outline: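 GR-bla HeLa cells carrying a GRE-driven beta-lactamase reporter, exposed to compounds for 18 h at 37 C. Reporter activation read as fluorescence after 2 h with LiveBLAzer B/G FRET substrate at room temperature.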

[19] = target: Glucocorticoid receptor (Homo sapiens) (UniProt P04150); assay: qHTS assay to identify small molecule antagonists of the glucocorticoid receptor (GR) signaling pathway (AID 720692; active means well fitted inhibition curve with a large enough effect in the signal ratio in the repeat runs, not every such curve was filed as active; the % refers to the signal ratio)
Outline: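 GR-bla HeLa cells carrying a GRE-driven beta-lactamase reporter received compound after 4 h plating, then dexamethasone (5 nM final). After 18 h at 37C, the FRET substrate was loaded for 2 h at room temperature and fluorescence read.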

[20] = qHTS assay to identify small molecule antagonists of the glucocorticoid receptor (GR) signaling pathway - cell viability counter screen (AID 720693); further: nearly all actives have a fitted effect of over 55% in size
[21] = qHTS assay for identifying genotoxic compounds that show differential cytotoxicity against isogenic chicken DT40 cell lines with known DNA damage response pathways - wild type cell line (AID 743012); further: nearly all actives have a fitted effect of over 60% in size
Outline: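 Wild-type DT40 cells (300/well) exposed to compounds for 40 hours at 37 C/5% CO2. Viability read by CellTiter-Glo luminescence after 30 min at room temperature.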

[22] = qHTS assay for identifying genotoxic compounds that show differential cytotoxicity against isogenic chicken DT40 cell lines with known DNA damage response pathways - Rev3 mutant cell line (AID 743014); further: nearly all actives have a fitted effect of over 55% in size
[23] = qHTS assay for identifying genotoxic compounds that show differential cytotoxicity against isogenic chicken DT40 cell lines with known DNA damage response pathways - Rad54/Ku70 mutant cell line (AID 743015); further: nearly all actives have a fitted effect of over 60% in size
[24] = qHTS assay to identify small molecule antagonists of the androgen receptor (AR) signaling pathway - cell viability counter screen (AID 743033; further: nearly all actives have a fitted effect of over 45% in size)
[25] = qHTS assay to identify small molecule antagonists of the androgen receptor (AR) signaling pathway using the MDA cell line - cell viability counter screen (AID 743041; further: nearly all actives have a fitted effect of over 45% in size)
Outline: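 Same-well cytotoxicity was assessed by CellTiter-Fluor in MDA-kb2 AR-luc cells after 16 h of compound treatment under R1881 agonism.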

[26] = qHTS assay to identify small molecule antagonists of the thyroid receptor (TR) signaling pathway (AID 743065); further: series mostly up to about 70 µM; nearly all actives have a fitted effect of over 55% in size
Outline: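 GH3.TRE-Luc rat pituitary cells (two TREs driving luciferase) were dosed with compound, then stimulated with 1 nM T3 (final) for 23.5 h at 37 C. ONE-Glo luminescence was the read-out, with CellTiter-Fluor fluorescence as the cytotoxicity counter-screen.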

[27] = tested on: thyroid hormone receptor (rat, GH3 cells); assay: qHTS assay to identify small molecule agonists of the thyroid receptor (TR) signaling pathway (AID 743066; calls by dose curve)
[28] = target: Estrogen receptor (Homo sapiens) (UniProt P03372); assay: qHTS assay to identify small molecule antagonists of the estrogen receptor alpha (ER-alpha) signaling pathway (AID 743069; active means well fitted curve in the direction sought with a large enough effect in the signal ratio in the repeat runs, not every such curve was filed as active; the % refers to the signal ratio)
Outline: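 Reporter cells (ER-alpha-bla, HEK293 background) are conditioned overnight in stripped-serum medium (2% charcoal-stripped FBS). Compound and 17beta-estradiol exposure runs 18 hr at 37C, 5% CO2.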

[29] = target: Estrogen receptor (Homo sapiens) (UniProt P03372); assay: qHTS assay to identify small molecule agonists of the estrogen receptor alpha (ER-alpha) signaling pathway (AID 743075; calls by dose curve;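 further: HEK293 GripTite cells with ER-alpha and UAS-driven beta-lactamase reporter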)
[30] = target: Estrogen receptor (Homo sapiens) (UniProt P03372); assay: qHTS assay to identify small molecule agonists of the estrogen receptor alpha (ER-alpha) signaling pathway using the BG1 cell line (AID 743079); further: nearly all actives have a fitted effect of over 20% in size
[31] = qHTS assay to identify small molecule antagonists of the estrogen receptor alpha (ER-alpha) signaling pathway using the BG1 cell line (AID 743080; calls by dose curve;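 further: BG1 cells stimulated with 17beta-estradiol alongside compound; series mostly up to about 70 µM; nearly all actives have a fitted effect of over 25% in size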)
Outline: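 Quantitative HTS on the Tox21 10K library: BG1 cells with endogenous ER-alpha and ERE-luciferase reporter, 17beta-estradiol stimulation, 21.5 h compound exposure, luminescence endpoint with parallel fluorescence cytotoxicity counter-read.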

[32] = qHTS assay to identify small molecule antagonists of the estrogen receptor alpha (ER-alpha) signaling pathway using the BG1 cell line - cell viability counter screen (AID 743081);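 further: compound given together with 17beta-estradiol as the ER stimulus; series mostly up to about 70 µM; nearly all actives have a fitted effect of over 45% in size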
Aromatase (Homo sapiens) = Aromatase (Homo sapiens) (UniProt P11511); assay: qHTS assay to identify aromatase inhibitors (AID 743083); further: series mostly up to about 70 µM; nearly all actives have a fitted effect of over 55% in size
[33] = qHTS assay to identify aromatase inhibitors - cell viability counter screen (AID 743084)
[34] = target: Aryl hydrocarbon receptor (Homo sapiens) (UniProt P35869); assay: qHTS assay to identify small molecule that activate the aryl hydrocarbon receptor (AhR) signaling pathway (AID 743085);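 further: HG2L7.5c1 human HepG2 liver cells with stably integrated DRE-driven firefly reporter; series mostly up to about 70 µM; nearly all actives have a fitted effect of over 15% in size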
Outline: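 Measured in HG2L7.5c1 cells: CellTiter-Fluor signal (30 min incubation, 37C) for viability, then luciferase luminescence (30 min, room temperature). Compound contact time was 24 h at 37C, following a 5 h pre-incubation.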

[35] = qHTS assay to identify small molecule that activate the aryl hydrocarbon receptor (AhR) signaling pathway - cell viability counter screen (AID 743086);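 further: HepG2 liver cells carrying the AhR DRE luciferase reporter; series mostly up to about 70 µM; nearly all actives have a fitted effect of over 45% in size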
Outline: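 HepG2-AhR-luc (HG2L7.5c1) cells, 4000/well, treated 24 h at 37 C with compound; viability measured as CellTiter-Fluor fluorescence after 30 min in the same wells as the luciferase read.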

[36] = qHTS assay to identify small molecule antagonists of the estrogen related receptor (ERR) signaling pathway - cell viability counter screen (AID 1224818); further: series mostly up to about 46 µM
Outline: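 ERR cells, 2,000 per well, compound added after 6 h and incubated 17.5 h at 37 C. Viability read by CellTiter-Fluor fluorescence after a further 30 min at 37 C.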

[37] = qHTS assay to identify small molecule antagonists of the estrogen related receptor (ERR) signaling pathway (AID 1224819;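 further: luminescence from an ERR-driven luciferase reporter measured with One-Glo reagent; series mostly up to about 46 µM; nearly all actives have a fitted effect of over 50% in size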)
Outline: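 ERR reporter cell line (NTP) plated at 2,000 cells/well, settled 6 h at 37C/5% CO2, then exposed to LOPAC compounds for 18 h at 37C. One-Glo luciferase luminescence read after 30 min at room temperature.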

[38] = qHTS assay to identify small molecule agonists of the estrogen related receptor (ERR) signaling pathway (AID 1224820)
Outline: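 Quantitative HTS of the LOPAC library used NTP ERR reporter cells treated 18 h at 37 C. Signal is luminescence after One-Glo addition and a 30 min room-temperature incubation.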

[39] = tested on: estrogen-related receptor alpha (ERRalpha) with PGC-1alpha coactivator, human; assay: qHTS assay to identify small molecule antagonists of the estrogen related receptor signaling pathway with the pleiotropic PPARgamma coactivator (PGC) (AID 1224821; calls by dose curve;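 further: series mostly up to about 46 µM; lower luminescence signal means antagonism of PGC/ERR signalling; nearly all actives have a fitted effect of over 50% in size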)
Outline: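 Quantitative HTS for antagonism: PGC/ERR cells received compounds after 6 h attachment and were incubated 18 h at 37 C, with luminescence (One-Glo) as the endpoint.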

[40] = qHTS assay to identify small molecule antagonists of the estrogen related receptor signaling pathway with the pleiotropic PPARgamma coactivator (PGC) cell viability counter screen (AID 1224822; further: series mostly up to about 46 µM)
Outline: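 PGC/ERR cells rested 6 h, then compound-treated 17.5 h at 37 C. CellTiter-Fluor added for 30 min at 37 C, viability measured by fluorescence intensity.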

[41] = qHTS assay to identify small molecule agonists of the estrogen related receptor signaling pathway with the pleiotropic PPARgamma coactivator (PGC) (AID 1224823)
Outline: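 Cell-based luciferase assay in the NTP-supplied PGC/ERR line, 2,000 cells/well; 18 h compound exposure at 37 C, luminescence after One-Glo.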

[42] = qHTS assay to identify small molecule phospholipidosis (PLD) inducers (AID 1259344; active means well fitted curve in the direction sought with a large enough effect; an effect the other way counts as inactive or inconclusive)
Outline: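 Quantitative HTS in HepG2: compound plus LipidTOX Red dye for 24 h, paraformaldehyde fixation with Hoechst 33342, widefield high-content imaging; amiodarone as positive and DMSO as negative control.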

[43] = target: Nuclear receptor subfamily 1 group I member 2 (Rattus norvegicus) (UniProt Q9R1A7); assay: Rat pregnane X receptor (rPXR) activation by small molecules, qHTS assay (AID 1346983); conditions: rPXR luciferase reporter cells, One-Glo luminescence, 24 h; max activation: active compounds read high; further: nearly all actives have a fitted effect of over 20% in size
Outline: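 Cell-based rPXR activation assay: rPXR cells, 2,000 per well, rested 5hr at 37 C, then exposed to compounds in DMSO for 24 hr at 37 C. Luciferase activity read by One-Glo luminescence after 30 min at room temperature.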

[44] = target: Nuclear receptor subfamily 1 group I member 2 (Homo sapiens) (UniProt O75469); assay: CYP3A4 induction through human pregnane X receptor (PXR) by small molecules, qHTS assay (AID 1346984); further: nearly all actives have a fitted effect of over 40% in size
Outline: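 DPX-2 HepG2 cells carrying a PXR response element and CYP3A4-promoter luciferase construct, treated with compounds 24 hr at 37C. Then P450-Glo CYP3A4 Luciferin-IPA substrate (3uM final) for 3 hr at 37C, One-Glo added, luminescence read.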

[45] = target: Nuclear receptor subfamily 1 group I member 2 (Homo sapiens) (UniProt O75469); assay: Human pregnane X receptor (PXR) activation by small molecules, qHTS assay (AID 1346985); further: nearly all actives have a fitted effect of over 40% in size
Outline: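 DPX-2 cells (HepG2 co-transfected with a PXR response element and a CYP3A4-promoter luciferase construct) were seeded at 2,000 per well, rested 5 hr at 37C, then exposed to DMSO-dissolved compounds for 24 hr. Activation was read as luciferase luminescence.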
On the % scale 0 is the no-effect control and ±100 the full control effect.

Estrogen receptor (Homo sapiens), sequence (P03372 whole entry, looked up): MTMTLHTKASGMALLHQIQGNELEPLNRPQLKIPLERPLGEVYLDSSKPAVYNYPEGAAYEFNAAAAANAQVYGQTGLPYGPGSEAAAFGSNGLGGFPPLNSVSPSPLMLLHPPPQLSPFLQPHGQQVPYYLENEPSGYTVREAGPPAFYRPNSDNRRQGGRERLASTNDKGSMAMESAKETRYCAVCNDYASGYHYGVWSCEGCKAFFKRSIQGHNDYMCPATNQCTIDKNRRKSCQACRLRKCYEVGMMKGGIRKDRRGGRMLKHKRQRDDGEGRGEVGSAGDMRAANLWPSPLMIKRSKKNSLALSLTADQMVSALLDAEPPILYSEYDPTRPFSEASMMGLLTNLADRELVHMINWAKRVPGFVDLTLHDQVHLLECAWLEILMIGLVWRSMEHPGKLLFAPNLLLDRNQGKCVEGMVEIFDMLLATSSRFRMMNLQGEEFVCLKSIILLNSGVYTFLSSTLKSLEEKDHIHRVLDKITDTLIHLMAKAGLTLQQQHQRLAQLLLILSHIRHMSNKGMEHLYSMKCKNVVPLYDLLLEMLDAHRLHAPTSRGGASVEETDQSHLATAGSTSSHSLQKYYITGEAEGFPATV
Glucocorticoid receptor (Homo sapiens), sequence (P04150 whole entry, looked up): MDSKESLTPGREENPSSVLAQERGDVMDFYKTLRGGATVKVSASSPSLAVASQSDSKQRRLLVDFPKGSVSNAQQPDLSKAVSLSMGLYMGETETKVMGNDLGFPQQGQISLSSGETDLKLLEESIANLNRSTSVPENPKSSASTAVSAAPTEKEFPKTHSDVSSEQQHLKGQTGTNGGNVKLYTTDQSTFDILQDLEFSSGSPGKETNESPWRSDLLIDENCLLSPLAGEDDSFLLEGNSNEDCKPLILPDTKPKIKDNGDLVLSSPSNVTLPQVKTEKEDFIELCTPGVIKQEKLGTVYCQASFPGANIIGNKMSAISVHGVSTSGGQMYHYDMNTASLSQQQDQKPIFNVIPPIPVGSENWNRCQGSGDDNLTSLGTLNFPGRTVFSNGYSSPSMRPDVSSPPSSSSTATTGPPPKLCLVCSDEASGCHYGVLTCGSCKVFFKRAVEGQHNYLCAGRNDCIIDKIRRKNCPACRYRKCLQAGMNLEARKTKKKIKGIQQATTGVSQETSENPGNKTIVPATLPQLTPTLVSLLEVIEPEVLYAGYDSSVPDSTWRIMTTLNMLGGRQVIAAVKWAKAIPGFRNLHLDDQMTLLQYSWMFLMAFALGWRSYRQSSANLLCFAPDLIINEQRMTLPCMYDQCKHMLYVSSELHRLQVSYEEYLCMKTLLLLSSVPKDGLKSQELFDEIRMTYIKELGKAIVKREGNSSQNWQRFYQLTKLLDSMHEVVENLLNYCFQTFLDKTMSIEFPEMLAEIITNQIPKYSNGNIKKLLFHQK
Aromatase (Homo sapiens), sequence (P11511 whole entry, looked up): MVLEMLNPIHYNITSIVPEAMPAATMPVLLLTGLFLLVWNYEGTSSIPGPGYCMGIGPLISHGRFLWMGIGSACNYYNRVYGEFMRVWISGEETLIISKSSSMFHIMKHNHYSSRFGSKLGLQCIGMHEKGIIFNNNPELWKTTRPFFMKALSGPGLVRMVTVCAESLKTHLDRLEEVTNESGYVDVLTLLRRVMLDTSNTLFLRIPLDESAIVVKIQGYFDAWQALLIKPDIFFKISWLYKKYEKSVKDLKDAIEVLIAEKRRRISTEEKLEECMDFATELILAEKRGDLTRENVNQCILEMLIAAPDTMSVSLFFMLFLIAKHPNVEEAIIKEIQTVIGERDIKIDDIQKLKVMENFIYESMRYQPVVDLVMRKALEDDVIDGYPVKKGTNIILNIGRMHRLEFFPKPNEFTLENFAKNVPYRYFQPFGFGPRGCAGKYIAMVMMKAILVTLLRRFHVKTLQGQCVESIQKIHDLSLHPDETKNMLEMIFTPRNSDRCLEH
Aryl hydrocarbon receptor (Homo sapiens), sequence (P35869 whole entry, looked up): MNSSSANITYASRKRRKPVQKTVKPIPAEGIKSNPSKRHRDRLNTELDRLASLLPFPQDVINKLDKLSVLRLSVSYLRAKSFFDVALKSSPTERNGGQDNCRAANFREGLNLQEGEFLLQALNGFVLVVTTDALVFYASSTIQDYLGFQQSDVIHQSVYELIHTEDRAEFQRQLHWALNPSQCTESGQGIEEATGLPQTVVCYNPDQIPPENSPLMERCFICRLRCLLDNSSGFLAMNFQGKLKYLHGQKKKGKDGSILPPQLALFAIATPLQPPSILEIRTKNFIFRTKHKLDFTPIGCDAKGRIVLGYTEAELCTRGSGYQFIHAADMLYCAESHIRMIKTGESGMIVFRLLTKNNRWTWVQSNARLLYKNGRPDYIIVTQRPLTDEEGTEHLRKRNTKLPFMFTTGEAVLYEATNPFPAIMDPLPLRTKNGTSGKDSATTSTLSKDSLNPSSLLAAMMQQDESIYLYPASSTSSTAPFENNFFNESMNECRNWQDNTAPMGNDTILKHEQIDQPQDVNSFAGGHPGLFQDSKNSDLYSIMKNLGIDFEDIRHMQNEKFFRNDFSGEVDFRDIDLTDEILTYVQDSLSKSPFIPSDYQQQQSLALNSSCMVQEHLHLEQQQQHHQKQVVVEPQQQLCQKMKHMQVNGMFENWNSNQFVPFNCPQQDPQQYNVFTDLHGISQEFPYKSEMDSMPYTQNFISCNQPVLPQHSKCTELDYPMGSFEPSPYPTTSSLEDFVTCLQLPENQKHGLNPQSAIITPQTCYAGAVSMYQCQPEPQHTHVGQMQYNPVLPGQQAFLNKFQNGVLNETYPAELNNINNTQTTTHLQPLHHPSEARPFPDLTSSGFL
Nuclear receptor subfamily 1 group I member 2 (Rattus norvegicus), sequence (Q9R1A7 whole entry, looked up): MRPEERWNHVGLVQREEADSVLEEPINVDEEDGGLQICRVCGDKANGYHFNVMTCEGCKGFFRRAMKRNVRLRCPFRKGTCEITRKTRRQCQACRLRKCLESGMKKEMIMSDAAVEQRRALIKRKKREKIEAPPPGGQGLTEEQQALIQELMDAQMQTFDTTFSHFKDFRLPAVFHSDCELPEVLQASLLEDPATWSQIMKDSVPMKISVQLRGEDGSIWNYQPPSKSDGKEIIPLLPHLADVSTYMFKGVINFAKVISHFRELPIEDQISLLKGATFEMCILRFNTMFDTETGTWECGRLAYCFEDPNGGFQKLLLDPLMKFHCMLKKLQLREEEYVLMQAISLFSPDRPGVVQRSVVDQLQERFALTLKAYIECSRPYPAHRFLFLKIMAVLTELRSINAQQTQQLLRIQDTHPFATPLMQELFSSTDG

CCCN1CCC[C@H](c2cccc(O)c2)C1
inactive: Potency [1] | Potency [2] | Potency [3] | Potency [4] | Potency [5] | Potency [6] | outcome [7] | Potency [8] | Potency [9] | outcome [10] | Potency [11] | Potency [12] | Potency [13] | outcome [14] | Potency [15] | Potency [16] | Potency [17] | Potency [18] | Potency [19] | Potency [20] | Potency [21] | Potency [22] | Potency [23] | Potency [24] | Potency [25] | Potency [26] | Potency [27] | Potency [28] | Potency [29] | Potency [30] | Potency [31] | Potency [32] | Potency (Aromatase (Homo sapiens)) | Potency [33] | Potency [34] | Potency [35] | Potency [36] | Potency [37] | Potency [38] | Potency [39] | Potency [40] | Potency [41] | Potency [42] | max activation [43] -2.62% | Potency [44] | Potency [45]
